These results are taken from PubChem BioAssay (Tox21).

Records with an inconclusive call do not appear. Calls of active or inactive are those of the source. Unless noted, calls follow the shape of the dose curve; as a rule, active = well fitted curve in the direction sought with a large enough effect in the repeat runs; inconclusive = weak or mixed curves; inactive = no such curve, though single readings can be large; an effect the other way counts as inactive or inconclusive.

Assay [1] can be described thus: qHTS assay to identify aromatase inhibitors - cell viability counter screen (AID 743084).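 Also: cells stimulated with testosterone during compound exposure; nearly all actives have a fitted effect of over 55% in size.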
Assay [2] has as its target Aryl hydrocarbon receptor (Homo sapiens) (UniProt P35869). As to the kind of experiment: qHTS assay to identify small molecule that activate the aryl hydrocarbon receptor (AhR) signaling pathway (AID 743085). Also: nearly all actives have a fitted effect of over 15% in size. Also: potency is read from the fitted curve at half-maximal effect.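 As to activation: HG2L7.5c1 human HepG2 liver cells with stably integrated DRE-driven firefly reporter; series mostly up to about 70 µM.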 The essentials: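 A multiplexed format paired cell viability (CellTiter-Fluor fluorescence) with AhR-dependent luciferase output (ONE-Glo luminescence) in the same wells of HepG2 DRE-luc cells after 24 h compound exposure at 37C.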

Assay [3] can be described thus: qHTS assay to identify small molecule that activate the aryl hydrocarbon receptor (AhR) signaling pathway - cell viability counter screen (AID 743086).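 Also: HepG2 liver cells carrying the AhR DRE luciferase reporter; series mostly up to about 70 µM; nearly all actives have a fitted effect of over 45% in size.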 An outline of the steps:
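Cytotoxicity counter screen: CellTiter-Fluor signal (30 min, 37 C) in 4000 HepG2 cells/well carrying the DRE-luciferase reporter, following 24 h compound exposure at 37 C.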

The target in assay [4] is Peroxisome proliferator-activated receptor gamma (Homo sapiens) (UniProt P37231). As to the kind of experiment: qHTS assay to identify small molecule agonists of the peroxisome proliferator-activated receptor gamma (PPARg) signaling pathway (AID 743094; active = well fitted activation curve with a large enough effect in the signal ratio in the repeat runs, not every such curve was filed as active; the % refers to the signal ratio). An outline of the steps:
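Quantitative HTS agonist mode: stable HEK293H line with UAS-beta-lactamase reporter under PPARg control, 17 h compound exposure at 37C, fluorescence after 1 h FRET substrate loading at room temperature.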

Assay [5] has the same target. As to the kind of experiment: qHTS assay to identify small molecule antagonists of the peroxisome proliferator-activated receptor gamma (PPARg) signaling pathway (AID 743191; calls by dose curve; also: series mostly up to about 63 µM; nearly all actives have a fitted effect of over 30% in size). The essentials: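 Beta-lactamase reporter under UAS control in HEK293H PPARg-bla cells; compound treatment 17 h at 37C. Read-out: fluorescence intensity after 1 h room-temperature incubation with LiveBLAzer B/G FRET substrate.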

A short description of assay [6]: qHTS assay to identify small molecule antagonists of the peroxisome proliferator-activated receptor gamma (PPARg) signaling pathway - cell viability counter screen (AID 743194). Also: nearly all actives have a fitted effect of over 55% in size. An outline of the steps:
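Viability was measured as CellTiter-Glo luminescence in GeneBLAzer PPARg UAS-bla HEK293H cells. These cells had been exposed 17 h at 37 C to compounds together with rosiglitazone at 50 nM final, with the beta-lactamase readout taken in the same wells.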

A short description of assay [7]: qHTS assay for small molecule agonists of the antioxidant response element (ARE) signaling pathway (AID 743202; active = well fitted activation curve with a large enough effect in the signal ratio in the repeat runs, not every such curve was filed as active; the % refers to the signal ratio; also: potency is read from the fitted curve at half-maximal effect). The essentials: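 An ARE-responsive beta-lactamase gene stably integrated in HepG2 cells serves as reporter. After 5 h plating and 16 h compound incubation at 37 C, fluorescence of the B/G FRET substrate was measured.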
Assay [8] can be described thus: qHTS assay for small molecule agonists of the antioxidant response element (ARE) signaling pathway - cell viability counter screen (AID 743203; calls by dose curve; also: nearly all actives have a fitted effect of over 55% in size). The essentials:
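Seeded at 2,000 cells/well, ARE-bla HepG2 cells were incubated 5 hrs before compound addition. After 16 hrs of treatment at 37C with 5% CO2, CellTiter-Glo reagent was added and luminescence read 30 min later.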

Assay [9] in a line: qHTS assay for small molecule activators of the heat shock response signaling pathway - cell viability counter screen (AID 743209). Also: nearly all actives have a fitted effect of over 50% in size. An outline of the steps:
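First, HSE-bla HeLa cells were seeded at 1500 cells/well and kept overnight at 37 C. Next, compounds were pinned in and incubated 5 h. After the FRET substrate step, CellTiter-Glo was added and luminescence read 30 min later.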

Assay [10] can be described thus: qHTS assay for small molecule activators of the heat shock response signaling pathway (AID 743210; active = well fitted activation curve with a large enough effect in the signal ratio in the repeat runs, with a control signal flat, not every such curve was filed as active; the % refers to the signal ratio;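 also: HeLa cells with beta-lactamase reporter driven by heat shock elements; series mostly up to about 63 µM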). The essentials: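 In HSE-bla HeLa cells, 5 h compound incubation (37 C) precedes addition of LiveBLAzer B/G substrate; after 2.5 h at room temperature, fluorescence intensity indicates reporter induction.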

Aryl hydrocarbon receptor (Homo sapiens), sequence (P35869 whole entry, looked up): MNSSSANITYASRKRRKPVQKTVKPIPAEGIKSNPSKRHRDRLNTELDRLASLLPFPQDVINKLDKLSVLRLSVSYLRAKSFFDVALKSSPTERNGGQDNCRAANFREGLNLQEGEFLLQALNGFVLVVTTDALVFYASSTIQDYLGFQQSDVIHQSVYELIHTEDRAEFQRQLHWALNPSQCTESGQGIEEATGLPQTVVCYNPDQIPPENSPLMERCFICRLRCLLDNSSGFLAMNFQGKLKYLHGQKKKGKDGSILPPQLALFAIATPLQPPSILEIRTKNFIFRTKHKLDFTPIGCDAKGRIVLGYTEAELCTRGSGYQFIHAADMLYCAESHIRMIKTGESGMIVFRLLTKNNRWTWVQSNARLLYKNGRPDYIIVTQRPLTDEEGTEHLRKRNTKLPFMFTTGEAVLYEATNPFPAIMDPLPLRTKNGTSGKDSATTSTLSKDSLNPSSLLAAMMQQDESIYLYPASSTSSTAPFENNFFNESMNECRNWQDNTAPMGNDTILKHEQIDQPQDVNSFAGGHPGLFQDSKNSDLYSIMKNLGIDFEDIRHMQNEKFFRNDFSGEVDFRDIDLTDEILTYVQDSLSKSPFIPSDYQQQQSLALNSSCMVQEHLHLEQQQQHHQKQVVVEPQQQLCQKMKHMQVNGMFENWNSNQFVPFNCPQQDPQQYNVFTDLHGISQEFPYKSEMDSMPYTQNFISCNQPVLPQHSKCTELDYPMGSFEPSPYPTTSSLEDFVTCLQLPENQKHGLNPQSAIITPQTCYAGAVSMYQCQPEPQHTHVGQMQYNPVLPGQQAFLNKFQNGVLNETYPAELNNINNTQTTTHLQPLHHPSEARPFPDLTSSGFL
Peroxisome proliferator-activated receptor gamma (Homo sapiens), sequence (P37231 whole entry, looked up): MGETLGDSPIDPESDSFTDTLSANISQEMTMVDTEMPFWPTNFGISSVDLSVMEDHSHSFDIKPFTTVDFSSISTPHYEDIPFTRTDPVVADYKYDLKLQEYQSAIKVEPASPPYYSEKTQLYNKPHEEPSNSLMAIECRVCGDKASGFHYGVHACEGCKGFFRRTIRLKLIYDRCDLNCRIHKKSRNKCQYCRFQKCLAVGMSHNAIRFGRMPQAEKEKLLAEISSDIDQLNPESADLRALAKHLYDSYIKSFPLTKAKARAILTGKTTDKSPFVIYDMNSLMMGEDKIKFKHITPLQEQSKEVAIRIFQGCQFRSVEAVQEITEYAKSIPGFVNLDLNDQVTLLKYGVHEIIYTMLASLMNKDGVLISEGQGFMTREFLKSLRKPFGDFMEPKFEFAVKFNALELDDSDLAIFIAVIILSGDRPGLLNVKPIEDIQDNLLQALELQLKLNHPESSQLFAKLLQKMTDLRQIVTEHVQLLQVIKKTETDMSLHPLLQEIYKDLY

On to `CC(=O)C=C(C)C`, for which the compound was called inactive in assay [1], in assay [3], in assay [4], in [6], in assay [8] and in assay [9]. For the same compound, the compound was classed as inactive in [10]. Also, the Potency result in [2], in [5] and in assay [7] was “inactive” in each case.

Consider `CC(C)OC(=O)Nc1ccccc1`, for which the compound was classed as inactive in [1], in assay [3], in assay [4], in [6], in assay [8] and in assay [9]. The call in assay [10] was inactive. In addition, the Potency entry in assay [2], in assay [5] and in assay [7] was “inactive” in each case.

Take `CCCN(CCC)c1c([N+](=O)[O-])cc(C(F)(F)F)cc1[N+](=O)[O-]`: the compound was called inactive in [1], in assay [3], in [4], in assay [6], in [8] and in [9]. In addition, in [10], the result was inactive. Besides, the Potency result in assay [2], in assay [5] and in [7] was “inactive” each time.

On to `Cc1[nH]c(=O)n(C(C)(C)C)c(=O)c1Cl`, for which the outcome in assay [1], in [3], in assay [4], in assay [6], in assay [8] and in assay [9] was inactive. For the same compound, the call in [10] was inactive. The Potency result in assay [2], in assay [5] and in assay [7] was “inactive” in each case.

As for `Oc1ccccc1Cl`, the result in assay [1], in [3], in assay [4], in assay [6], in assay [8] and in assay [9] was inactive. The result in assay [10] was inactive. Further, the Potency entry in [2], in assay [5] and in assay [7] was “inactive” each time.

`CC(C)=C[C@@H]1[C@@H](C(=O)OCc2coc(Cc3ccccc3)c2)C1(C)C`: the compound was called inactive in [1], in assay [3], in assay [4], in [6], in assay [8] and in [9]. For the same compound, the outcome in assay [10] was inactive. Moreover, the Potency entry in [2], in [5] and in assay [7] was “inactive” throughout.

Regarding `COC(=O)c1ccccc1C(=O)OC`, the compound was called inactive in [1], in assay [3], in [4], in assay [6], in [8] and in assay [9]. In assay [10], the compound was classed as inactive. Moreover, the Potency result in assay [2], in assay [5] and in assay [7] was “inactive” in each case.

As for `O=[N+]([O-])c1ccc(Oc2ccc(Cl)cc2Cl)cc1`, the outcome in assay [1], in assay [3], in [4], in assay [6], in [8] and in assay [9] was inactive. The result in assay [10] was inactive. Moreover, the Potency entry in assay [2], in [5] and in assay [7] was “inactive” throughout.

As to `COC(=O)c1ccccc1N`, the call in [1], in [3], in assay [4], in assay [6], in assay [8] and in assay [9] was inactive. For the same compound, the outcome in assay [10] was inactive. For the same compound, the Potency entry in assay [2], in assay [5] and in assay [7] was “inactive” each time.

Regarding `Nc1ccccc1C(=O)O`, the call in [1], in assay [3], in assay [4], in assay [6], in [8] and in assay [9] was inactive. In assay [10], the call was inactive. For the same compound, the Potency result in assay [2], in assay [5] and in assay [7] was “inactive” in each case.

Consider `CCOP(=S)(OCC)SCCSCC`, for which the compound was called inactive in assay [1], in assay [3], in assay [4], in assay [6], in assay [8] and in assay [9]. Besides, the compound was called inactive in assay [10]. Moreover, the Potency result in assay [2], in assay [5] and in assay [7] was “inactive” throughout.

For `CCCCCCCCCl`, the compound was classed as inactive in assay [1], in [3], in [4], in [6], in assay [8] and in assay [9]. In addition, in assay [10], the result was inactive. Further, the Potency result in [2], in assay [5] and in [7] was “inactive” throughout.

With `O=NN1CCCC1`, the compound was classed as inactive in [1], in [3], in assay [4], in assay [6], in assay [8] and in assay [9]. The compound was called inactive in assay [10]. The Potency entry in [2], in [5] and in assay [7] was “inactive” throughout.

Consider `O=S(=O)(c1ccc(O)cc1)c1ccc(O)cc1`, for which the call in [1], in assay [3], in assay [4], in assay [6], in assay [8] and in assay [9] was inactive. Moreover, the call in [10] was inactive. For the same compound, the Potency result in [2], in assay [5] and in assay [7] was “inactive” each time.

Regarding `C1CC2OC2CC1C1CO1` (stereo not drawn), the result in assay [1], in [3], in assay [4], in assay [6], in assay [8] and in assay [9] was inactive. In addition, in [10], the call was inactive. Also, the Potency entry in assay [2], in [5] and in assay [7] was “inactive” in each case.

For `O=NN1CCCCCCC1`, the compound was classed as inactive in [1], in assay [3], in assay [4], in assay [6], in assay [8] and in assay [9]. Moreover, the call in assay [10] was inactive. In addition, the Potency entry in [2], in assay [5] and in assay [7] was “inactive” throughout.

In the case of `O=Cc1cccc(Oc2ccccc2)c1`, the compound was classed as inactive in assay [1], in [3], in assay [4], in assay [6], in [8] and in assay [9]. Besides, in [10], the call was inactive. The Potency entry in assay [2], in assay [5] and in assay [7] was “inactive” throughout.

In the case of `CCN(CC)c1ccccc1`, the result in assay [1], in assay [3], in [4], in assay [6], in assay [8] and in assay [9] was inactive. Also, the compound was called inactive in assay [10]. For the same compound, the Potency entry in assay [2], in assay [5] and in assay [7] was “inactive” in each case.

In the case of `CCCCCOC(=O)c1ccccc1C(=O)OCCCCC`, the call in assay [1], in [3], in [4], in assay [6], in assay [8] and in assay [9] was inactive. Also, the result in assay [10] was inactive. Also, the Potency entry in [2], in assay [5] and in [7] was “inactive” each time.

As for `Cc1ccccc1O`, the result in [1], in assay [3], in assay [4], in assay [6], in assay [8] and in [9] was inactive. Besides, the outcome in assay [10] was inactive. Moreover, the Potency entry in assay [2], in [5] and in assay [7] was “inactive” throughout.

For `CC(C#N)CCC#N` (stereo not drawn), the outcome in assay [1], in [3], in [4], in assay [6], in assay [8] and in assay [9] was inactive. In assay [10], the result was inactive. Moreover, the Potency entry in assay [2], in assay [5] and in assay [7] was “inactive” throughout.

Regarding `O=[N+]([O-])c1ccc([As](=O)(O)O)cc1`, the compound was classed as inactive in assay [1], in assay [3], in assay [4], in [6], in assay [8] and in assay [9]. Further, the compound was called inactive in assay [10]. Besides, the Potency entry in assay [2] and in [5] was “inactive” each time. Besides, in [7], the Potency is 54.5 µM (active).

For the compound `Nc1c(Cl)c(Cl)nc(C(=O)O)c1Cl`, the outcome in [1], in assay [3], in assay [4], in assay [6], in assay [8] and in assay [9] was inactive. Besides, in [10], the compound was classed as inactive. In assay [2], the Potency was 34 µM (active). Moreover, the Potency entry in assay [5] and in assay [7] was “inactive” throughout.

For the compound `Cn1cc(-c2ccccc2)c(=O)c(-c2cccc(C(F)(F)F)c2)c1`, the Potency entry in assay [2], in assay [5] and in assay [7] was “inactive” each time. Moreover, the compound was classed as inactive in assay [3], in [4], in assay [6], in assay [8], in assay [9] and in [10].

For `NCC(O)c1ccc(O)cc1` (stereo not drawn), the compound was classed as inactive in assay [1], in assay [3], in assay [4], in assay [6], in assay [8] and in assay [9]. The compound was classed as inactive in assay [10]. Also, the Potency result in assay [2] and in [7] was “inactive” in each case.

Turning to `CCCCN(CCCC)SN(C)C(=O)Oc1cccc2c1OC(C)(C)C2`, the call in [1], in assay [3], in [4], in assay [8], in [9] and in assay [10] was inactive. In addition, the Potency result in [2] and in assay [7] was “inactive” throughout.

Turning to `CC(C)(C)C(O)(CCc1ccc(Cl)cc1)Cn1cncn1` (stereo not drawn), the compound was classed as inactive in assay [1], in assay [3], in assay [6], in assay [8], in [9] and in assay [10]. For the same compound, the Potency result in [2] and in assay [5] was “inactive” throughout.

On to `COc1ccc2c3c1O[C@H]1[C@@H](O)C=C[C@H]4[C@@H](C2)N(C)CC[C@@]341`, for which the call in [1], in assay [3], in [4], in assay [6], in [8] and in assay [9] was inactive. The result in [10] was inactive. Moreover, the Potency result in [2] is “inactive”. In assay [7], the Potency was 26.9 µM (active).
